Screening results from PubChem BioAssay.
Only some compounds are listed: those with a hit (about 5.7% of all), similar ones and a draw of the others.
A549 viability = counter-screen for Nrf2 inhibitors: cytotoxicity in A549 cells; A549 ARE-Fluc cells, CellTiter-Fluor viability, 18-24 h; Potency, µM (highest dose often 46 µM), for the others: at the highest dose activity change, negative = cytotoxicity, most hits filed as inhibitors; 390,000 compounds, 0.16% hits; AID 504648; further: potency means the concentration at half of the fitted maximal effect
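A549 ARE-Fluc cells in 5% FBS OPTI-MEM, 5000 cells/well, rested 2 h then exposed to compounds in concentration-response for 18-24 h at 37 °C. Viability by CellTiter-Fluor fluorescence (Ex 405/Em 525) after 30 min; luciferase luminescence (BugLite, 15 min, RT) read afterwards.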
Nrf2 block = Nrf2 pathway inhibition; AID 504444; 360,000 compounds, 2.1% hits; Potency, µM (titrated, usually from 46 µM), without a hit: at the highest dose activity change, negative = inhibition, usual class: inhibitors; A549 ARE-Fluc reporter, luciferase luminescence, 18-24 h; further: potency means the concentration at half of the fitted maximal effect; nearly all actives have a fitted effect of over 60% in size
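Concentration-response testing used A549 ARE_Fluc cells at 5000 cells/well. Following an 18-24 h compound incubation, viability was read by fluorescence (Ex 405/Em 525) and luciferase output by luminescence.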
Giardia kill = Giardia lamblia killing | Giardia lamblia trophozoite viability | activity change, % at 7.66 µM, hits read low | 340,000 compounds, 0.15% hits; in the data active means activity change below about -80%; inconclusive means between about -30% and that limit;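 further: parasites exposed to compound for two days anaerobically before the ATP read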
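Compounds were tested on trophozoites seeded at 100 cells/well and held 48 hrs at 37 deg C anaerobically. An ATP-based luminescent kit measured the remaining live cells.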
PI4K2A inh = PI4K2A (human) kinase inhibition; activity change, negative = inhibition, % at 76.9 µM; 420,000 compounds, 0.13% hits; purified PI4K2A, ADP-Glo luminescence, 1 h; hits give low values; in the data active means activity change below about -50%; inconclusive means mostly about -30% to -49%;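 further: -100% = wells without enzyme as full effect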
Target sequence (Q9BTU6 whole entry, looked up): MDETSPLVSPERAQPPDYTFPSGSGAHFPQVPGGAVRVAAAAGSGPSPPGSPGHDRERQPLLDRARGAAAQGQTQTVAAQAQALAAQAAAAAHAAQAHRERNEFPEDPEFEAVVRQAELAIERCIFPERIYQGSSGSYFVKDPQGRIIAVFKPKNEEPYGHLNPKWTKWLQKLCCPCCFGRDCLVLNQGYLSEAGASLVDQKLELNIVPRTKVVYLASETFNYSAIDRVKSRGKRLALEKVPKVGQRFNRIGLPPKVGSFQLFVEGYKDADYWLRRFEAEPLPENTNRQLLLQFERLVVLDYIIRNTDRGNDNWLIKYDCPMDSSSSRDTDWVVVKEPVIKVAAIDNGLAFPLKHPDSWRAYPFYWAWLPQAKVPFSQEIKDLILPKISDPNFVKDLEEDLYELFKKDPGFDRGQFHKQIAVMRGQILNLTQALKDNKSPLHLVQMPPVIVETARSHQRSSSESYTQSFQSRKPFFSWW
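ADP-Glo luminescence measured ADP generated by PI4K2A enzyme (4 ug/mL before mixing) with 1.2 mM PI substrate (pre-mix) and 300 microM ATP (pre-mix). Tris pH7.5 buffer with MgCl2, Triton X-100; 1 h reaction at ambient temperature.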
KB-3-1 tox = KB-3-1 parental cell cytotoxicity. KB-3-1 viability, CellTiter-Glo ATP luminescence, 72 h. Potency, µM (series often up to 46.1 µM), hits mostly cytotoxic. 400,000 compounds, 1.4% hits. AID 1347075; further: potency means the concentration at half of the fitted maximal effect; nearly all actives have a fitted effect of over 60% in size
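Cytotoxicity in the drug-sensitive parental line KB-3-1 was scored as loss of CellTiter-Glo luminescence following 72 h incubation with compound. Values come from curve fitting of normalized concentration-response data.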
KB-V1 cytotox = kills drug-selected multidrug resistant KB-V1 cells; KB-V1 MDR cells viability, CellTiter-Glo, 72 h; Potency, µM (highest dose often 46.1 µM), most hits filed as cytotoxic; 400,000 compounds, 3.4% hits; further: potency means the concentration at half of the fitted maximal effect; nearly all actives have a fitted effect of over 60% in size
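Readout: CellTiter-Glo luminescence, 10 min after addition. Cells: KB-V1 MDR subline, 72 h at 37 degrees C with compound. Analysis: corrected, normalized data fitted to concentration-effect curves.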
* = called active by the depositor; i = inactive; ? = inconclusive; · = not tested or not shown; ! = repeats disagree. Unless noted, the call rests on the fitted dose curve; in most records, active means well fitted curve in the direction sought with a large enough effect; inconclusive means small, poorly fitted or top-dose-only effect, or another doubt; inactive means no such curve, though single readings can be large; an effect the other way counts as inactive or inconclusive. Unless noted, on the % scale 0 is the no-effect control and ±100 the full control effect.

SMILES	A549 viability	Nrf2 block	Giardia kill	PI4K2A inh	KB-3-1 tox	KB-V1 cytotox
O=C(NCc1ccccc1)N1CCn2c(nc3ccccc32)C1	-1.6%	0.3%	2.8	0.0	i	18.4µM*
Cc1ccc(/C=N/NC(=O)c2cccs2)cc1[N+](=O)[O-]	0.5%	?	0.2	7.1	i	14.6µM*
O=C(c1cccc(COCC(F)(F)C(F)F)c1)N1CCN(c2ccccc2)CC1	-0.7%	9.4%	-4.2	4.9	i	14.6µM*
Nc1[nH]n(-c2ccccc2)c(=O)c1N=Nc1ccc2c(c1)OCO2	?	?	-14.9	4.5	?	i
Cc1noc(C)c1CSc1nc2ccccc2c(=O)n1-c1ccc(F)cc1F	-19.9%	·	-12.2	-6.8	7.31µM*	20.6µM*
O=C(Nc1cc(S(=O)(=O)N2CCOCC2)ccc1O)c1ccc(NS(=O)(=O)c2ccc(Cl)s2)cc1	-1.0%	1.9%	-27.0	-2.1	i	i
CCCNc1nc2c(c(=O)n(C)c(=O)n2C)n1CCc1ccccc1	-17.7%	4.11µM*	-5.4	0.9	i	i
CC(C)n1c(NCCc2ccccc2)nc2c1c(=O)n(C)c(=O)n2C	-4.6%	13µM*	-2.5	-0.6	?	?
Cc1cccc(-c2nc(CSCC(=O)N3CCN(c4ccccc4)CC3)c(C)o2)c1	-10.1%	23.1µM*	·	-2.7	i	i
CC(C)Cc1nc(N2CCN(C(=O)c3ccccc3)CC2)c(C#N)c2c1CCC2	·	23.1µM*	15.9	-5.4	i	i
O=C1CC(C(=O)N(c2cccc(F)c2)C(C(=O)NC2CCCC2)c2ccccn2)CS1 (configuration not stated)	-3.8%	·	-11.8	-0.2	i	i
COc1ccc(COc2cc(-c3cccc(OC)c3)nc3ccc(NC(=O)c4ccc(Cl)cc4)cc23)cc1	-7.6%	-4.6%	3.4	6.5	?	i
CC(C)(C)OC(=O)N1CCC(C(=O)Nc2cccc(C(=O)NCCCc3ccccc3)c2)CC1	-6.3%	23.1µM*	7.4	-2.0	i	i
CC1(C(=O)NCc2ccccc2Br)CCN1Cc1ccc2ccccc2c1 (configuration not stated)	·	·	·	0.5	i	i
COc1ccc(-c2noc(-c3cccc(OC)c3OC)n2)cc1	3.4%	?	·	-11.6	·	·
Cn1c(=O)c(C(=O)NC2CCCCCCC2)c(O)c2ccccc21	2.2%	1.2%	-11.5	5.6	i	20.6µM*
Cn1c2ccc(F)cc2c2ncn(Cc3ccco3)c(=O)c21	-13.9%	4.3%	-1.7	-2.1	i	4.11µM*
Cc1cccc(C(=O)N2CCc3cc(CNC(=O)c4ccnn4C)ccc32)c1	0.1%	·	·	-1.9	i	i
O=C(Nc1cccc([N+](=O)[O-])c1)c1ccncc1	7.1%	6.4%	-6.9	-4.1	i	i
COC(=O)[C@]12C[C@H](CC(=O)N3CCCC3)C(=O)N(CCc3ccc(OC)c(OC)c3)C1=C[C@H](COCc1ccccc1)O[C@@H]2C	·	·	·	-3.8	·	·
c1ccc(-n2nnc3c(N4CCOCC4)ncnc32)cc1	14.8%	?	-27.8	-11.6	?	16.4µM*
Cc1ccccc1C(=O)Nc1ccccc1-c1nnn(CC(=O)Nc2ccc3c(c2)OCCO3)n1	-28.5%	-7.5%	15.1	3.1	?	3.66µM*
Cc1cccc(CN2CCN(CC(=O)Nc3c(C)cccc3C)S2(=O)=O)c1	1.7%	?	·	-1.1	i	i
Cc1ccc(CN(C(=O)c2cc3ccccc3oc2=O)C2CCS(=O)(=O)C2)cc1 (configuration not stated)	-8.8%	11.7%	-13.7	-1.4	i	14.6µM*
CCN1/C(=C/c2cc[n+](CCCS(=O)(=O)[O-])c3ccccc23)Sc2ccccc21	-21.6%	0.8%	?	-0.2	i	i
CCC(=O)N1CCc2cc(S(=O)(=O)CCC(=O)N3CCN(c4cccc(Cl)c4)CC3)ccc21	-2.5%	23.1µM*	·	3.3	i	?
Cc1ccc(C2CCC3(CCC(=O)N3CCO)CC2)cc1 (configuration not stated)	·	·	·	4.4	·	·
C=CCN1C(c2ccc(Br)cc2)=CS/C1=C(/C#N)c1nnc(N2CCOCC2)n1-c1ccccc1	-11.2%	-25.6%	-7.4	-2.1	i	?
O=CN/N=C/c1c(O)ccc2ccccc12	-10.7%	?	11.8	-16.8	7.31µM*	?
